ChEMBL document CHEMBL3988442, “University of Dundee, Small-Polar-MMV Screening Library” (2021)
About 13,000 (27%) of roughly 48,000 compounds showed an effect of 50% or more. This is one part of the list.

Test system: Wolbachia pipientis
Test: Anti-Wolbachia Cell-Based Screen
Assay type: functional
Set-up: scale not given: in the data most compounds retested in dose-response had high values
Conditions: 5 µM

| Compound | Percent Effect |
| --- | --- |
| COC1CCN(C(=O)Cc2csc(-c3ncccn3)n2)CC1 | -12.9% |
| Cc1cc(CN2CCN(c3ccc4nncn4n3)C(C)C2)on1 (stereo not given) | 105.9% |
| COc1ccccc1CC(=O)NCCCN1CCCC1C(=O)N(C)C (stereo not given) | -7.215% |
| CCOC(=O)CNC(=O)N1CCOC(CCc2ccccc2)C1 (stereo not given) | -4.892% |
| CN(Cc1ccc(Cl)s1)C(=O)Cn1nc(-c2ccc(F)cc2)oc1=O | -64% |
| O=C1NCCN1C1CCN(CCc2cccs2)CC1 | 3.932% |
| CC(O)(CNC(=O)c1cccnc1-n1cccn1)c1cccs1 (stereo not given) | 100.2% |
| CC(C)(C)c1cn2nc(N3CCC[C@@H]3CO)sc2n1 | -4.736% |
| Cc1cccc2sc(NC(=O)CN3CCC(C)CC3)nc12 | -4.691% |
| Cc1cc(C)n(CC2CCCCN2C(=O)c2ccc3c(c2)OCO3)n1 (stereo not given) | -4.429% |
| CCOc1ccc(C(=O)N2CCCC(c3nccn3C)C2)cc1OCC (stereo not given) | 100.4% |
| Cc1ccc(CN2CC[C@H]3[C@H]2CCN3S(=O)(=O)C2CC2)s1.O=C(O)C(F)(F)F | -4.175% |
| Cc1cnn(CCNCC(O)COc2ccc(Cl)cc2)c1 (stereo not given) | -10.6% |
| CN(C(=O)c1ccc[nH]1)C1CCC(NC(=O)OC(C)(C)C)CC1 (stereo not given) | -42.92% |
| Cc1cc(C)c(CNC(=O)N2CCN(c3ncccn3)CC2)c(=O)[nH]1 | -5.06% |
| COc1ccccc1C1(CNc2ccnc(C(=O)N(C)C)c2)CC1 | 15.85% |
| COc1ccc(CN(Cc2cn(C)nc2C)CC2CCCO2)c(OC)c1 (stereo not given) | 138% |
| COc1ccc(CNC(=O)NC2CCN(c3ccccc3)C2=O)cc1 (stereo not given) | -1.645% |
| Cc1cccc(N2CCCC3(C2)CN(S(=O)(=O)C2CC2)CCO3)c1.O=C(O)C(F)(F)F (stereo not given) | -4.65% |
| CC(C)(C)c1nc(CN(CCC2CCCCC2)CC(N)=O)no1 | 228.2% |
| CC(C)n1ncc2c1NC(=O)C(C#N)C21CCCC1 (stereo not given) | 15.91% |
| CN(C)CCOCC1CN(C(=O)c2cccnc2)Cc2ccnn2C1 (stereo not given) | -7.083% |

| Compound | Percent Effect |
| --- | --- |
| Cc1cc(N2CCN(C3CCOCC3)CC(C(=O)N(C)C)C2)ncn1 (stereo not given) | 98.55% |
| O=C(NCC(Cc1cccc(F)c1)n1cccc1)C1CC1 (stereo not given) | 6.756% |
| CNC(=O)NC(=O)CN1CCCN(CC(F)(F)F)CC1 | 5.4% |
| CCN(Cc1nc2c(cnn2C)c(=O)[nH]1)c1cc(C)ccc1C | -12.64% |
| COc1ccc(CCN2CCC(N3CCN(C)C3=O)CC2)cc1 | -2.52% |
| COCc1cncc2c1CCN(C(=O)c1ccc(C#N)cc1)C2.O=C(O)C(F)(F)F | 122.8% |
| Cc1noc([C@@H]2C[C@H]3OCC[C@H]3N(Cc3cc(C)c(C)o3)C2)n1.O=C(O)C(F)(F)F | -0.5348% |
| Cc1cnn(CCNCCCOc2ccc3c(c2)OCO3)c1 | 2.747% |
| Cc1ccc(C(=O)N2CC[C@@]3(O)CCN(C(=O)N(C)C)C[C@H]3C2)cc1Cl | -5.057% |
| COc1cccc(C(=O)NC(c2ccccn2)[C@H]2CC[C@H](CN)CC2)c1 (stereo not given in full) | 98.61% |
| O=C(NS(=O)(=O)c1ccc(F)cc1)C1CCOc2ccccc21 (stereo not given) | -10.91% |
| N#Cc1cc(CSCCN2CCOCC2)ccc1F | -6.22% |
| COc1ccc2c(c1)CC(C(=O)N(C)CCCc1cnn(C)c1)CO2 (stereo not given) | -3.689% |
| O=C1CN(c2ccc(CNC(=O)c3cccnc3O)cc2F)CCN1 | -18.4% |
| COc1cc(Cl)c(C)cc1NC(=O)CCNc1ccc(C#N)cn1 | -3.637% |
| O=C(NCc1nnc2n1CCCC2)c1ccc(C2CCCO2)s1 (stereo not given) | 101.2% |
| CO[C@H]1CCN(c2nnc(C)s2)C[C@@H]1Cc1ccccc1.O=C(O)C(F)(F)F | 94.02% |
| O=C(NCC1(CO)CC1)c1ccccc1C(F)(F)F | 10.7% |
| CSc1ccc(-c2nc(CN3CCC(NC(C)=O)CC3)c(C)o2)cc1 | 26.44% |
| COc1ccc(-c2cn3c(n2)CO[C@@H](CNCc2nccn2C)C3)cc1 | 1.884% |
| COCC1CN(Cc2ccoc2)Cc2cn(CC3CCCC3)nc21 (stereo not given) | -3.642% |
| CCc1noc(C(C)N2CCC(NC(=O)c3ccc(C)s3)CC2)n1 (stereo not given) | -3.823% |

| Compound | Percent Effect |
| --- | --- |
| O=C(NCc1cc[nH]n1)N(CCCO)C1CCc2ccccc21 (stereo not given) | 9.826% |
| CNc1cc2c(nn1)CCN(C(=O)c1ccc3c(c1)OCO3)C2 | 105.8% |
| CCOc1ccc2[nH]c(=O)c(CN(C)CCc3cn[nH]c3)cc2c1 | -1.744% |
| O=C(Nc1cc(C(F)(F)F)c[nH]c1=O)c1ccco1 | -1.817% |
| Cc1nn(C)cc1-c1cc(C(=O)NCC(C)(C)c2ccccc2F)n[nH]1 | 89.7% |
| CCC(C)(NC(=O)CCN1CCOC1=O)C(=O)OC (stereo not given) | -2.045% |
| CSc1cc2c(cc1NC(=O)NCc1ccncc1)OCCO2 | 0.1832% |
| Cc1cc(-c2nc(-c3ccccn3)nn2C2CCN(C)CC2)nc(C)n1 | -5.062% |
| CCCc1n[nH]c(C2CN(C(=O)c3cccc4cn[nH]c34)CCO2)n1 (stereo not given) | 108.2% |
| Cc1ccc(CC(=O)NCC(O)c2cccc(C(F)(F)F)c2)cn1 (stereo not given) | -12.46% |
| NC1(C(=O)NCC2CCCN(Cc3cccc4nonc34)C2)CCC1 (stereo not given) | -1.452% |
| COc1c(CNC(c2ccc(F)cc2)c2nccn2C)c(C)nn1C (stereo not given) | -17.53% |
| c1cc(-c2noc(-c3cc(C4CC4)on3)n2)cc(N2CCCCC2)n1 | -2.255% |
| Cc1cccc(NS(=O)(=O)c2cnn(C)c2)c1C#N | -6.698% |
| C=C(C)COc1ccc(C(=O)NCCn2c(C)cc(C)nc2=O)cc1 | 3.763% |
| CCNC(=O)c1ccnc(CC2COc3c(cccc3OC)C2)c1 (stereo not given) | 109.1% |
| O=C(CC1CC1)N1Cc2nccn2CC(COc2cccnc2)C1 (stereo not given) | 106% |
| Cc1ccc(-c2cnn(CC(=O)NC(C)C)c2)cc1 | 96.48% |
| Cn1cnc2c1CCN(CC(O)c1ccc3c(c1)OCCO3)C2 (stereo not given) | 2.698% |
| CN1C(=O)CC(N(C)Cc2nc3ccccc3c(=O)[nH]2)C1=O (stereo not given) | -8.963% |
| CC(Cn1cccn1)NC(=O)Nc1nncs1 (stereo not given) | 94.45% |
| O=C1CC2(CCN(c3nncs3)C2)CN1c1cncnc1 (stereo not given) | 102.2% |

| Compound | Percent Effect |
| --- | --- |
| CN(CCOc1ccc(Br)cc1)Cc1cscn1 | -4.62% |
| COCCN1CCN(S(=O)(=O)c2ccccc2)Cc2cccnc21.O=C(O)C(F)(F)F | 100.4% |
| O=C(NCc1ccco1)[C@@]12CCO[C@@H]1CCN(CC1CCOCC1)C2.O=C(O)C(F)(F)F | -4.272% |
| CC1(C(=O)NCCCOc2ccccc2F)CC(=O)N2C=CC=CC2=N1 (stereo not given) | 94.6% |
| CCC(CO)N(Cc1ccco1)C(=O)c1ccccc1SC (stereo not given) | -1.914% |
| CC(C)C(NC(=O)NCCNc1cnccn1)c1cccs1 (stereo not given) | 101.3% |
| COCc1nc(CNC2CSCCSC2)no1 | 8.788% |
| Clc1ccccc1C1(c2ccnc(-c3ccncc3)n2)CCNCC1 | -9.027% |
| COC(=O)CCN(CC1CCCO1)C(=O)CCc1ccc(OC)cc1 (stereo not given) | -1.307% |
| CC(=O)N1C[C@@H]2CC[C@H](C1)N(C(=O)CCc1n[nH]c3c1CCCC3)C2 | -10.18% |
| N#Cc1ccc(C(=O)N2CCCSCC2CN2CCCC2)cc1 (stereo not given) | 107.8% |
| CCOc1cccc(CNC2CCCN(Cc3noc(C)n3)C2)c1 (stereo not given) | 100.5% |
| CS(=O)(=O)N1Cc2nccn2CC(Cn2ncccc2=O)C1 (stereo not given) | 1.411% |
| Cc1ccc(CC(=O)N(CC2CN(C)CCO2)c2nccs2)cn1 (stereo not given) | 90.15% |
| CCOCC1COCCC12CCN(C(=O)CS(C)(=O)=O)CC2 (stereo not given) | -11.35% |
| CCN(Cc1csc(CS(C)(=O)=O)n1)c1cccc(F)c1 | 0.8671% |
| Cn1ccc(C(=O)N(CC(F)F)c2cccc(Cl)c2)cc1=O | -3.04% |
| CCC(NC(=O)c1cc(CC(C)C)nn1C)c1ccnn1C (stereo not given) | 9.016% |
| COc1ccc(SC(C)C(=O)N2CCC(C(=O)N3CCCC3)CC2)cc1 (stereo not given) | -0.009577% |
| O=S(=O)(Cc1cccc(F)c1)NCC(O)Cc1ccccc1 (stereo not given) | 13.38% |
| CCOc1ccc(CN(CCOC)c2nc(C)nc3oc(C)nc23)cc1 | -12.59% |
| Cn1cc(C(=O)NCCC(=O)N2CCCCC2)c(-c2cccnc2)n1 | -19.31% |

| Compound | Percent Effect |
| --- | --- |
| CC(=O)N1CCC(Oc2ccc(C#N)cc2)CC1 | -9.565% |
| Cc1nc(N2CCC(C(O)c3nccn3C)CC2)c2c(C)noc2n1 (stereo not given) | 0.7849% |
| O=C1NC(c2ccccc2)=N[C@@]12CC[C@@H]1CN(Cc3ccncc3)C[C@@H]12 | -3.809% |
| O=C(NCCNc1ncccn1)N(Cc1ccc(F)cc1F)C1CC1 | -5.455% |
| Cc1cccc(C(=O)N2CCCN(CCc3scnc3C)CC2)c1 | -3.968% |
| CCN(CC)CCNC(=O)c1ccn(COc2cc(C)cc(C)c2)n1 | 5.075% |
| CC(=O)N(C)c1nc(CN2CCCCC2Cn2cncn2)cs1 (stereo not given) | -7.447% |
| Cc1nc(N2CCCC2)nc2c1CN(C(=O)c1ccco1)CC2 | 4.912% |
| O=C1N(Cc2ccc(F)cc2)CCCC12CCN(C1CCSCC1)C2 (stereo not given) | -0.8017% |
| CC(C)(C)c1cc(NC(=O)C2COCCO2)n(-c2ccccn2)n1 (stereo not given) | -13.16% |
| O=C(O)C(F)(F)F.O=C(O)C(F)(F)F.O=C(O)c1cc2c(nc1N1CCCC1)CCN(C1CCOCC1)CC2 | -7.138% |
| CC(C)(C)C(=O)CN1Cc2ccccc2NCCC1=O | 87.13% |
| Cc1oncc1C(=O)N1CCC2(CC1)CC(c1ccccc1)C(=O)N2C (stereo not given) | -5.401% |
| CCCNC(=O)CCNC1CSCCc2ccccc21 (stereo not given) | -10.65% |
| O=C(Cc1ccccn1)N1CCc2c(O)nc(-c3cnccn3)nc2C1 | 94.87% |
| O=C(CCN1C[C@H]2CC[C@@H]1CN(c1ncccn1)C2)NCc1ccco1 | -5.213% |
| O=C(N[C@@H]1CN(Cc2cccc(F)c2)C[C@H]1O)c1cscn1 | 114.1% |
| CSCCC(NC(=O)c1ccc2ccccc2n1)C(=O)NC1CC1 (stereo not given) | 3.734% |
| COc1ccc(CNCCc2cccc(C(N)=O)c2)cc1O | 8.083% |
| CC(=O)N[C@H]1CCN(C(=O)c2cc(Cn3cnc4ccccc43)[nH]n2)C1 | -30.35% |
| CCCn1nnnc1CSc1nccn1C | 1.571% |
| C[C@@H]1CN(CCOc2ccc(Cl)cc2)CC[C@@]1(O)C1CCOCC1 | 95.64% |
